Bioassay records (PubChem BioAssay)
M1 antag = human M1 muscarinic receptor antagonists, primary screen, CHO-K1 cells, Fluo-8 calcium fluorescence, 1536-well. AID 588852, 2011. CHO-K1 hM1, ACh EC80 antagonist. inhibition, % at 3 µM. Muscarinic acetylcholine receptor M1 (Homo sapiens), P11229. 360,000 compounds, 1.3% hits;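 active = percent inhibition above its own plate's cutoff, namely the mean of that plate's compound wells plus 3 SD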;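 also: peak over basal fluorescence ratio during 140 s after agonist addition; 0% = ACh EC80 plus DMSO and 100% = DMSO alone without agonist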
Target sequence (P11229 whole entry, looked up): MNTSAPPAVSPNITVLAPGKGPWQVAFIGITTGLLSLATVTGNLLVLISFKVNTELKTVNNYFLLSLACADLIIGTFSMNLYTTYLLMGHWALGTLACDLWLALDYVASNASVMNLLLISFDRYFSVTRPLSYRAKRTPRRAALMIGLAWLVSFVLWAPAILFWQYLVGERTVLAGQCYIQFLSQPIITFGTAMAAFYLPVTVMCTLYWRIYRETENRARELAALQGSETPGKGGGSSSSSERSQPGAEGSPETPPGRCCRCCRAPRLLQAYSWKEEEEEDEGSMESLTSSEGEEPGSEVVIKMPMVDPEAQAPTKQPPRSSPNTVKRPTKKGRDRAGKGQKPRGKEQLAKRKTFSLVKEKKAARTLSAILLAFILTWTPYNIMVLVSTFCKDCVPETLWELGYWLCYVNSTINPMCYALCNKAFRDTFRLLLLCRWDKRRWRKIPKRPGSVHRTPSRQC
CHRM1 agonist = human M1 muscarinic receptor agonists, primary screen, Fluo-8 calcium fluorescence, CHO-K1 cells, HTS; Muscarinic acetylcholine receptor M1 (Homo sapiens), P11229; CHO-K1 hM1, agonist mode; 0% DMSO, 100% acetylcholine EC100; activation, % at 3 µM; 360,000 compounds, 0.33% hits;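 active = activation above the run's mean compound activation plus 3 SD, cut at about 16% in these data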;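 also: peak over basal fluorescence ratio within a 140 s kinetic read after compound addition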
CHO-K1 Ca antag = nonselective inhibitor or artifact in parental CHO-K1 cells; ATP-induced calcium, Fluo-8 fluorescence; inhibition, % at 3 µM; 360,000 compounds, 0.6% hits;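 active = inhibition above a per-plate cutoff, the plate's mean sample inhibition plus 3 SD, cut at about 24% in these data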;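 also: 0% = DMSO plus EC80 ATP and 100% = DMSO alone without ATP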
M1 PAM = human M1 muscarinic receptor positive allosteric modulators, primary screen, CHO-K1 cells, Fluo-8 calcium fluorescence, 1536-well. Muscarinic acetylcholine receptor M1 (Homo sapiens), P11229. CHO-K1 hM1, ACh EC20; 0% = ACh EC20, 100% = maximal ACh. activation, % at 3 µM. 360,000 compounds, 0.088% hits. AID 588819, 2011; in the data active = activation above about 19%, passing the limit was not always enough
M1 PAM parental = nonselective calcium activators in parental CHO-K1 cells, primary screen, counter-screen for M1 PAM project, cell-based, Fluo-8 calcium fluorescence, full deck, 1536-well | ATP EC20; 0% at ATP EC20, 100% at ATP max | activation, % at 3 µM | AID 602247, 2012 | 360,000 compounds, 0.02% hits;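 active = activation above the run cutoff, the mean activation of all test compounds plus 3 SD, cut at about 40% in these data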;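 also: peak over basal fluorescence ratio in a 140 s read after ATP addition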
CHO-K1 Ca ag = counter-screen for M1 agonists: effect in parental CHO-K1 cells; 360,000 compounds, 0.48% hits; AID 602248, 2012; Fluo-8 calcium fluorescence; scaled to maximal ATP response, vehicle zero; activation, % at 3 µM; in the data active = activation above about 15%;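 also: untransfected CHO-K1 host cells lacking M1 receptor as counterscreen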
The depositor's hits bear a star. Shown are actives, neighbours in structure and some others; about 2.3% of the full set was active somewhere.

O=C(NCc1nc(-c2ccc(C(F)(F)F)cc2)no1)Nc1cc(Cl)cc(Cl)c1 was read as M1 antag 13.3, CHRM1 agonist 2.2, CHO-K1 Ca antag 35.0*, M1 PAM -0.9, M1 PAM parental -3.1 and CHO-K1 Ca ag 6.6.
For CCC(=O)Oc1ccc(NC(=O)c2ccc(S(=O)(=O)N3CCCC3)cc2)cc1 the results were M1 antag -6.4, CHRM1 agonist -5.4, CHO-K1 Ca antag 8.4, M1 PAM 1.4, M1 PAM parental 5.2 and CHO-K1 Ca ag 3.0.
For Cc1ccc(S(=O)(=O)N2C[C@H]3n4c(=O)ccc(=O)n4C[C@H](OC(=O)NCC4CCCCC4)[C@@]3(O)C2)cc1 the results were M1 antag 4.1, CHRM1 agonist -7.2, CHO-K1 Ca antag -18.0, M1 PAM 4.2, M1 PAM parental 25.1 and CHO-K1 Ca ag 0.3.
Screening O=C(Nc1ccc2c(c1)OCO2)c1csc([C@H]2C[C@H](O)[C@@H](CO)O2)n1 returned M1 antag -9.3, CHRM1 agonist -2.4, CHO-K1 Ca antag -5.6, M1 PAM 7.1, M1 PAM parental 9.8 and CHO-K1 Ca ag 0.4.
For CCCOC1CCCN(Cc2nc(-c3cnccn3)no2)C1 (stereo not drawn) the results were M1 antag 4.4, CHRM1 agonist 0.5, CHO-K1 Ca antag -6.1, M1 PAM -2.4, M1 PAM parental -8.9 and CHO-K1 Ca ag 0.1.
Screening Cc1cc(SCC(=O)OCC(=O)N(C)C2CCS(=O)(=O)C2)c(C)cc1Br (stereo not drawn) returned M1 antag 2.9, CHRM1 agonist -2.1, CHO-K1 Ca antag 1.8, M1 PAM -2.1, M1 PAM parental -20.5 and CHO-K1 Ca ag 15.8*.
`Cc1ccc(C(=O)N(C)c2ccc(OCC(=O)N3c4ccc(C)cc4C4CN(C)CCC43)cc2)cc1` (stereo not drawn) gave M1 antag 22.6*, CHRM1 agonist -15.1, CHO-K1 Ca antag 5.7, M1 PAM -29.7, M1 PAM parental -4.0 and CHO-K1 Ca ag -0.3.
O=C(CCl)Nc1cccc2ncccc12 was read as M1 antag -11.3, CHRM1 agonist -4.0, CHO-K1 Ca antag -16.4, M1 PAM 8.7, M1 PAM parental 18.0 and CHO-K1 Ca ag 0.6.
For CCCOc1ccc(F)cc1-c1cc(C(=O)Nc2ccccc2)[nH]n1 the results were M1 antag 21.8, CHRM1 agonist -6.4, CHO-K1 Ca antag -3.2, M1 PAM -21.0, M1 PAM parental -3.8 and CHO-K1 Ca ag 3.0.
Screening CCc1nc2ccc(C(=O)Nc3cccc(NS(C)(=O)=O)c3)cn2c1N(C)C(=O)c1cccc(OC)c1 returned M1 antag 11.8, CHRM1 agonist -4.9, CHO-K1 Ca antag 0.4, M1 PAM -6.6, M1 PAM parental 18.3 and CHO-K1 Ca ag 1.2.
For Cc1ccc(NS(=O)(=O)c2ccc(C(=O)NCc3ccncc3)cc2)cc1 the results were M1 antag 2.0, CHRM1 agonist 17.9*, CHO-K1 Ca antag 4.9, M1 PAM 4.9, M1 PAM parental 6.3 and CHO-K1 Ca ag 15.5*.
`CCCNC(=O)c1cc(C2CCCCN2C(=O)CCCc2ccccc2)on1` (stereo not drawn) gave M1 antag 10.1, CHRM1 agonist -6.4, CHO-K1 Ca antag 24.7*, M1 PAM -9.8, M1 PAM parental -23.7 and CHO-K1 Ca ag 0.5.
Screening CCOc1ccc(-n2nnc3c(=O)n(CC(=O)N4CCCc5ccccc54)cnc32)cc1 returned M1 antag 74.3*, CHRM1 agonist -10.0, CHO-K1 Ca antag 4.0, M1 PAM -32.0, M1 PAM parental 13.4 and CHO-K1 Ca ag -0.7.
CC(=O)N1CCN(Cc2nc(C(c3ccccc3)c3ccccc3)no2)CC1 was read as M1 antag 1.6, CHRM1 agonist -13.2, CHO-K1 Ca antag -1.9, M1 PAM -13.9, M1 PAM parental 23.0 and CHO-K1 Ca ag 2.4.
`Cc1ccc(C2N(c3ccc(F)cc3)C(=O)C3CCCN32)cc1` (stereo not drawn) gave M1 antag -9.4, CHRM1 agonist -7.7, CHO-K1 Ca antag -1.4, M1 PAM 6.2, M1 PAM parental 18.6 and CHO-K1 Ca ag 0.1.
COc1ccc(/C=C/C(=O)NC(=S)NCC2CCCO2)cc1 (stereo not drawn) was read as M1 antag 6.2, CHRM1 agonist -6.3, CHO-K1 Ca antag 2.1, M1 PAM -1.4, M1 PAM parental 6.3 and CHO-K1 Ca ag 4.4.
For CCN=C1SC(C(=O)Nc2ccc(OCC)cc2)CC(=O)N1CC (stereo not drawn) the results were M1 antag 16.9, CHRM1 agonist 1.8, CHO-K1 Ca antag 3.9, M1 PAM -13.1, M1 PAM parental 7.6 and CHO-K1 Ca ag 5.9.
Screening CCOC(=O)c1ccccc1-n1c(C)cc(C2N=C(N)Nc3nc4ccccc4n32)c1C (stereo not drawn) returned M1 antag 80.9*, CHRM1 agonist -15.0, CHO-K1 Ca antag -14.4, M1 PAM -36.6, M1 PAM parental 3.6 and CHO-K1 Ca ag 0.5.
Screening CC(C)(C)OC(=O)N1CCC(c2cc(=O)n3[nH]cc(C(=O)NC4CCCC4)c3n2)CC1 returned M1 antag -5.2, CHRM1 agonist 12.6, CHO-K1 Ca antag -8.6, M1 PAM 25.6*, M1 PAM parental -1.7 and CHO-K1 Ca ag -0.6.
COCCNC(=O)C1(C)CCCN(Cc2ccc(Oc3ccccc3)cc2)C1 (stereo not drawn) was read as M1 antag 8.6, CHRM1 agonist -7.7, CHO-K1 Ca antag -13.2, M1 PAM -9.0, M1 PAM parental 13.9 and CHO-K1 Ca ag 1.8.
Screening Cc1ccc(OCc2cc(C(=O)N3CCC(Oc4cccnc4)CC3)no2)cc1C returned M1 antag 26.4, CHRM1 agonist -6.5, CHO-K1 Ca antag 24.8*, M1 PAM -20.9, M1 PAM parental -0.8 and CHO-K1 Ca ag 15.6*.
Screening O=C(Nc1ccc(Cl)cc1)c1cc2c(cc1O)[nH]c1ccccc12 returned M1 antag 25.4, CHRM1 agonist 3.2, CHO-K1 Ca antag 28.8*, M1 PAM -5.7, M1 PAM parental -15.1 and CHO-K1 Ca ag 15.9*.
Screening Cc1c(C(=O)NCc2cccs2)sc(=O)n1Cc1ccc(S(C)(=O)=O)cc1 returned M1 antag -8.2, CHRM1 agonist -6.4, CHO-K1 Ca antag -3.8, M1 PAM 0.9, M1 PAM parental 6.1 and CHO-K1 Ca ag 3.9.
CCC(=O)N1CCCC(C)(C(=O)Nc2ccc3scnc3c2)C1 (stereo not drawn) was read as M1 antag -12.8, CHRM1 agonist -3.6, CHO-K1 Ca antag -6.9, M1 PAM 4.9, M1 PAM parental 10.5 and CHO-K1 Ca ag 0.4.
OC(c1cc(F)cc(Cl)c1)c1ncc(-c2ccccc2C(F)(F)F)[nH]1 (stereo not drawn) was read as M1 antag -7.6, CHRM1 agonist -1.6, CHO-K1 Ca antag -10.9, M1 PAM 0.3, M1 PAM parental 15.3 and CHO-K1 Ca ag 2.5.
For CCC(CC)C(=O)N(C)c1c(C)nc2c(OCCOc3ccc(F)cc3)cccn12 the results were M1 antag -1.6, CHRM1 agonist -6.1, CHO-K1 Ca antag -14.6, M1 PAM -7.5, M1 PAM parental 4.0 and CHO-K1 Ca ag 3.0.
